Results reported in PubChem BioAssay.
Active and inactive are the calls of the source.

What was measured:
[1] = E. coli DRC41 culture turbidity changes, primary screen, E. coli filamentation inducer project, strain DRC41, OD650, 48 h (AID 1152);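 further: E. coli MC1000 strain DRC41 lacking acrAB efflux pump and sulA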; conditions: E. coli DRC41 (acrAB sulA), higher = more signal, called active from +8 up or from −8 down
[2] = small-molecule binders of probe aLefty1, primary screen, biochemical, small-molecule microarray, 635/667 nm fluorescence (AID 1153); conditions: higher = more signal;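 further: score merges spot fluorescence with signal-to-noise ratio from the scanned slide images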
[3] = PSAC antagonists in infected red cells, primary screen, cell-based, P. falciparum Indochina, OD700, 1 h (AID 1154); conditions: P. falciparum Indochina infected RBC osmotic lysis, higher = more signal, called active from +8 up or from −8 down
[4] = PSAC antagonists in infected red cells, primary screen, cell-based, P. falciparum Indochina, OD700, 2 h (AID 1155);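 further: lysis reports solute entry through the parasite surface anion channel PSAC; channel blockers reduce lysis of infected cells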; conditions: P. falciparum Indochina infected erythrocytes, osmotic lysis OD700; higher = more signal, called active from +8 up or from −8 down
[5] = osmotic lysis modulators in infected erythrocytes, primary screen, PSAC antagonist project, cell-based, P. falciparum Indochina, OD700, 3 h (AID 1156); conditions: higher = more signal, called active from +8 up or from −8 down
[6] = PSAC antagonists in infected red cells, primary screen, cell-based, P. falciparum Indochina, OD700, 18 h (AID 1157); conditions: P. falciparum Indochina infected erythrocytes, osmotic lysis OD700, 18 h; higher = more signal, called active from +8 up or from −8 down
[7] = modulators of S6 phosphorylation in cells, primary screen, cell-based, A549, cytoblot, luminescence, serum-stimulated (AID 1158); conditions: A549 phospho-S6 cytoblot, 5 h, higher = more signal;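 further: serum-stimulated A549 lung adenocarcinoma cells; signal is phosphorylated S6 detected by cytoblot immunostaining with HRP secondary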
[8] = target: NADPH oxidase 2 (Homo sapiens) (UniProt P04839); assay: NOX2-dependent H2O2 signal modulators, primary screen, NOX inhibitor project, cell-based, HEK293-NOX2, PMA-stimulated, Amplex Red fluorescence (AID 1159); conditions: 45 min, higher = more signal, called active from +8 up or from −8 down; further: test concentration not given here
NADPH oxidase 2 (Homo sapiens), sequence (P04839 whole entry, looked up): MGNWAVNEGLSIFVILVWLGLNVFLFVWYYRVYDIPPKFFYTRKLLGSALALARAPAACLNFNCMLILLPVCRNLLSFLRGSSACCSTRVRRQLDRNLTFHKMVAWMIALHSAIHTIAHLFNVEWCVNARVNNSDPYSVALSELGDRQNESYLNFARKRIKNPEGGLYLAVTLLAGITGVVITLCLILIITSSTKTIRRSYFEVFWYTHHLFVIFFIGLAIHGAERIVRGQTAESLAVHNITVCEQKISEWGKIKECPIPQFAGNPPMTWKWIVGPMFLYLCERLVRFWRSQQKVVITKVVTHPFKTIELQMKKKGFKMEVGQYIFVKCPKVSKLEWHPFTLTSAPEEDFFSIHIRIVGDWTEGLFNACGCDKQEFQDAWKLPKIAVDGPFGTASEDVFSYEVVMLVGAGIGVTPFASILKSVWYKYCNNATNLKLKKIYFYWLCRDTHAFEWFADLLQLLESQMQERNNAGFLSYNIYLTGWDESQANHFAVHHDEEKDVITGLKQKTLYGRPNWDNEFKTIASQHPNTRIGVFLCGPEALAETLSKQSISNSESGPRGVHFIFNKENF

[9] = target: NADPH oxidase 4 (Homo sapiens) (UniProt Q9NPH5); assay: NOX4-dependent H2O2 signal modulators, primary screen, NOX inhibitor project, cell-based, HEK293-NOX4, tetracycline-induced, Amplex Red fluorescence (AID 1160); conditions: 45 min, higher = more signal, called active from +8 up or from −8 down
NADPH oxidase 4 (Homo sapiens), sequence (Q9NPH5 whole entry, looked up): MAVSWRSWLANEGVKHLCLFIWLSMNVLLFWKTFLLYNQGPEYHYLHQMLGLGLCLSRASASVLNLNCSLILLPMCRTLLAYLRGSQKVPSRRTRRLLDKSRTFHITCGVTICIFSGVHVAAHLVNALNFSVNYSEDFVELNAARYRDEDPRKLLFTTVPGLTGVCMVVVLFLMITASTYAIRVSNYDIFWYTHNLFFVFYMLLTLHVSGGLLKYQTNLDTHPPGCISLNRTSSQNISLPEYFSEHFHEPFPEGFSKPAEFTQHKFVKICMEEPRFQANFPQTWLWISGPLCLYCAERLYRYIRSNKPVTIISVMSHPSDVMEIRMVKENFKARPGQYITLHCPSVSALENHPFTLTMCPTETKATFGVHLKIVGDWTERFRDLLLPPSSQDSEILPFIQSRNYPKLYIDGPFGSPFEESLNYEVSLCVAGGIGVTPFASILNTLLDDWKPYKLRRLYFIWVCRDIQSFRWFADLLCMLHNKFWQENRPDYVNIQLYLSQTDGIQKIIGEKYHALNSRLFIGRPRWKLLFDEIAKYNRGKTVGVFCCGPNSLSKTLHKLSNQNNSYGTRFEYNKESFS

[10] = target: NADPH oxidase 5 (Homo sapiens) (UniProt Q96PH1); assay: NOX5-dependent H2O2 signal modulators, primary screen, NOX inhibitor project, cell-based, HEK293-NOX5, Amplex Red fluorescence (AID 1161); conditions: HEK293-NOX5, ionomycin, 45 min, higher = more signal
NADPH oxidase 5 (Homo sapiens), sequence (Q96PH1 whole entry, looked up): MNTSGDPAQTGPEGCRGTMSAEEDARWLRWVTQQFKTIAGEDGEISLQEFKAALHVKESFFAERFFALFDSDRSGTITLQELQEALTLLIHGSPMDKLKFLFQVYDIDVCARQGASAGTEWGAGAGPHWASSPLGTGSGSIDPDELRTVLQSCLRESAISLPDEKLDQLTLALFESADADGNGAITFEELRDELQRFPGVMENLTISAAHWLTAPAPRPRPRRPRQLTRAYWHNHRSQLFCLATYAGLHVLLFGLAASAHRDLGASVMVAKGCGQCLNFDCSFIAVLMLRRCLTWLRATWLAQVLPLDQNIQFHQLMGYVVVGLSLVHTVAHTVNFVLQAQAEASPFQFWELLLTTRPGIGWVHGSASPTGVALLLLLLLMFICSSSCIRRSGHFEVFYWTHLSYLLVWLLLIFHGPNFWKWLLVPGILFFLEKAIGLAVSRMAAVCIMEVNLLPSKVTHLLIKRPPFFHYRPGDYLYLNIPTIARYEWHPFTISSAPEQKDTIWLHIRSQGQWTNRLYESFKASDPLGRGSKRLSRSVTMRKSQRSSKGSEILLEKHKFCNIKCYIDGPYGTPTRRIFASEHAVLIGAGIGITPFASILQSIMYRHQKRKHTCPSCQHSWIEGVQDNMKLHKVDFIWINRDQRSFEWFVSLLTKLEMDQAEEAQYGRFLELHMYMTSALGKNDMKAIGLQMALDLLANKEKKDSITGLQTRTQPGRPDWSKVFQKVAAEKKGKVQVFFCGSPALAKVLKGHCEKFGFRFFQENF

[11] = A549 cell viability effects, profiling panel, calcein-AM fluorescence, 48 h, basal (AID 1162); conditions: higher = more signal; further: test concentration not given here
[12] = adipocyte viability effects, profiling panel, cell-based, 3T3-L1 adipocytes, calcein-AM fluorescence, 48 h, basal (AID 1163); conditions: 3T3-L1 adipocytes viability, higher = more signal; further: test concentration not given here
[13] = HepG2 cell viability effects, profiling panel, calcein-AM fluorescence, 48 h, basal (AID 1164); conditions: higher = more signal; further: test concentration not given here
[14] = MM1S cell viability effects, profiling panel, calcein-AM fluorescence, 48 h, basal (AID 1165); conditions: higher = more signal;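 further: viability of MM1S multiple myeloma cells under basal unstimulated conditions; test concentration not given here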
[15] = basal RPMI8226 viability, no added stimulus, profiling panel, cell-based, calcein-AM fluorescence, 48 h, PK04 Diversity Set (AID 1166); conditions: RPMI8226 myeloma viability, higher = more signal;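 further: cells grown under basal conditions without added stimulus; test concentration not given here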
[16] = basal HepG2 mitochondrial membrane potential changes, profiling panel, cell-based, JC-1 fluorescence, 24 h, 100 nL compound (AID 1167); conditions: higher = more signal; further: test concentration not given here
[17] = basal 3T3-L1 adipocyte mitochondrial potential changes, profiling panel, cell-based, JC-1 fluorescence, 3T3-L1 adipocytes, 24 h, 100 nL compound (AID 1168); conditions: JC-1 mitochondrial fluorescence, higher = more signal, called active from +8 up or from −8 down; further: test concentration not given here
[18] = basal RPMI8226 mitochondrial membrane potential changes, profiling panel, cell-based, JC-1 fluorescence, 24 h, 100 nL compound (AID 1169); conditions: RPMI8226 myeloma, JC-1 mitochondrial potential fluorescence, higher = more signal; further: test concentration not given here
[19] = basal MM1S mitochondrial membrane potential changes, profiling panel, cell-based, JC-1 fluorescence, 24 h, 100 nL compound (AID 1170); conditions: higher = more signal; further: test concentration not given here
[20] = A549 lung cancer cell viability effects, profiling panel, resazurin fluorescence, 24 h, PK04 Diversity Set (AID 1171); conditions: higher = more signal, called active from +8 up or from −8 down; further: test concentration not given here

| SMILES | z-score [1] | composite z-score [2] | z-score [3] | z-score [4] | z-score [5] | z-score [6] | z-score [7] | z-score [8] | z-score [9] | z-score [10] | z-score [11] | z-score [12] | z-score [13] | z-score [14] | z-score [15] | z-score [16] | z-score [17] | z-score [18] | z-score [19] | z-score [20] |
| --- | --- | --- | --- | --- | --- | --- | --- | --- | --- | --- | --- | --- | --- | --- | --- | --- | --- | --- | --- | --- |
| C=CC[C@]1(C(=O)N(C)C)N=C(c2ccc(OCCCO)cc2)O[C@H]1c1ccccc1N=[N+]=[N-] | 0.355 (inactive) | 0.313 | 30.8 (active) | 28.4 (active) | 2.88 (inactive) | 7.33 (inactive) | -0.219 | -1.06 (inactive) | 1.52 (inactive) | 0.668 | -0.363 | -0.768 | -0.2 | -0.995 | -1.85 | -0.358 | 0.0159 (inactive) | -0.886 | -1.23 | -0.302 (inactive) |
| CC[C@H]1C2=C3C(CC[C@H]4C(OCc5ccc(F)cc5C(F)(F)F)OC[C@](C)([C@@H]34)N(C(=O)OC(C)(C)C)C2)C2COC(=O)OCC21 (stereo not given in full) | -2.17 (inactive) | 0.513 | 1.28 (inactive) | 0.584 (inactive) | 1.63 (inactive) | 0.91 (inactive) | -0.445 | -0.582 (inactive) | -1.74 (inactive) | -1.5 | -0.195 | -0.412 | 0.478 | -2.9 | -4.68 | -0.492 | -1.41 (inactive) | -0.0899 | -1.45 | -0.186 (inactive) |
| CC(C)CN1C(=O)[C@@]2(c3ccc([N+](=O)[O-])cc3)CC(=O)N(CC34CC5CC(CC(C5)C3)C4)[C@@H]2c2ccc(CO)cc21 | 0.193 (inactive) | 0.129 | 1.17 (inactive) | -0.377 (inactive) | 0.0846 (inactive) | -1.17 (inactive) | 2.01 | -0.187 (inactive) | -0.981 (inactive) | -0.986 | -0.181 | 1.04 | -0.744 | -0.0484 | -0.544 | -0.849 | -0.316 (inactive) | 0.833 | -2.29 | -0.186 (inactive) |
| COCCOC(=O)N1C(=O)[C@@]2(c3ccccc31)[C@H](c1ccc(OCCO)cc1)N1[C@H](c3ccccc3)[C@H](c3ccccc3)OC(=O)[C@H]1[C@@H]2C(=O)Nc1nc2ccccc2s1 | 0.269 (inactive) | 0.071 | 4.55 (inactive) | 2.02 (inactive) | -0.214 (inactive) | 1.74 (inactive) | -0.381 | 1.13 (inactive) | 1.17 (inactive) | 1.28 | -1.38 | 0.73 | -1.18 | -1.15 | -1.57 | -3.4 | 0.576 (inactive) | -1.09 | -1.36 | 0.294 (inactive) |
| COC(=O)[C@@]1(Cc2ccc(F)cc2)[C@H]2c3cc(C(=O)N4CCCC4)n(CCc4c[nH]c5ccc(OC)cc45)c3C[C@H]2CN1C(=O)c1ccccc1 | -1.06 (inactive) | 1.97 | 4.03 (inactive) | -0.165 (inactive) | 0.217 (inactive) | -0.583 (inactive) | 1.03 | -3.07 (inactive) | 0.118 (inactive) | -2.39 | -2.28 | 0.787 | -0.906 | -2.13 | -4.1 | 1 | -1.33 (inactive) | -0.917 | -2 | -1.63 (inactive) |
| C[C@]1(C(=O)O)c2ccccc2C(=O)N(Cc2ccccc2)[C@H]1c1ccc(CO)cc1 | 0.576 (inactive) | -0.147 | 3.5 (inactive) | 0.52 (inactive) | 1.06 (inactive) | 0.548 (inactive) | -0.0555 | 0.67 (inactive) | 0.917 (inactive) | 0.42 | 0.277 | 0.504 | 0.67 | 0.132 | 0.0631 | 1.33 | 0.114 (inactive) | -0.768 | 0.161 | 1.08 (inactive) |
| COc1cc2c(cc1OC)CN(C(=O)[C@H]1[C@@H]3C(=O)O[C@@H](c4ccccc4)[C@@H](c4ccccc4)N3[C@@H](c3ccc(OCCO)cc3)[C@]13C(=O)Nc1ccc(C#CC4(O)CCCCCC4)cc13)CC2 | 1.9 (inactive) | 1.51 | 3.15 (inactive) | 2.15 (inactive) | 1.08 (inactive) | 1.35 (inactive) | 0.108 | 1.32 (inactive) | 0.882 (inactive) | 1.28 | 0.943 | 0.0483 | 1.17 | 0.217 | 0.0846 | -0.871 | 0.568 (inactive) | -0.338 | -0.852 | -0.354 (inactive) |
| CC(C)C[C@@H]1NC(=O)[C@H]2C[C@@H](C(=O)NCCCCCC[N+](C)(C)C)[C@@H](c3cccc(OCCO)c3)N2C1=O | 0.898 (inactive) | -0.64 | 6.18 (inactive) | 0.596 (inactive) | 0.853 (inactive) | 0.251 (inactive) | -0.214 | 1.67 (inactive) | 0.95 (inactive) | 1.3 | -0.53 | 0.282 | 0.0659 | -0.804 | -0.0361 | -0.474 | 0.0908 (inactive) | -0.271 | -0.34 | 1.24 (inactive) |
